This is an account of results in the supplement of paper PMC4894684.

Where a name gives a salt, the structure may show the parent alone. ± gives the standard deviation of the averaged measurements.

This assay relates to Toxoplasma gondii RH (in HFF). In words: parasite growth relative to the screen mean (all compounds = 100%); higher = less inhibition of parasite growth. Conditions: 5 µM; 72 h; oxygen 21 %. A digest of the protocol: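 RH β-Gal–GFP Toxoplasma at MOI 1:5 was used to infect confluent human foreskin fibroblasts in 96-well plates within 2 h of pin-transferring compounds to 5 µM final. After 72 h at 21% O2, parasite number was determined by CPRG β-Gal assay against standard curves on the same plate. Growth is relative to the screen mean and averaged over two screens, with all compounds = 100%.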
As for `CCCC1O[C@@H]2C[C@H]3[C@@H]4CCC5=CC(=O)C=C[C@]5(C)[C@H]4[C@@H](O)C[C@]3(C)[C@]2(C(=O)CO)O1` (some centres undefined) [Budesonide], the parasite growth turned out to be 138 ± 12%.

On to `O=C(O)CCC/C=C\C[C@@H]1CO[C@H](C(F)(F)F)O[C@@H]1c1ccccc1O`, for which the parasite growth came out at 102 ± 25%.

In turn, `O=c1cc(N2CCOCC2)oc2c1ccc1ccccc12` came in with a parasite growth of 89.2 ± 2.4%.

`CN1CC(=O)N=C1NC(=O)Nc1cccc(Cl)c1` [Fenobam] gave a parasite growth of 134 ± 5.3%.

`O=C1CCc2cc(OCCCCc3nnnn3C3CCCCC3)ccc2N1` [Cilostazol] displayed a parasite growth of 74.6 ± 3.3%.

On to `CC#CCOC(=O)c1c(C)nc2sc3c(c2c1N)CCC(O)C3` (centres undefined), for which the parasite growth was 117.8 ± 0.28%.

`Clc1ccc2c(c1)N=C(N1CCNCC1)c1ccccc1N2` [N-Desmethylclozapine]: the parasite growth worked out at 59.7 ± 2.8%.

In turn, `Nc1nnc(Sc2ncc([N+](=O)[O-])s2)s1` registered a parasite growth of 116 ± 26%.

Consider `O=C1NC(=O)C(c2ccccc2[N+](=O)[O-])=C1Nc1ccc(O)c(Cl)c1`, for which the parasite growth was 155 ± 3.7%.

On to `O=c1c(-c2ccc(O)cc2)coc2cc(O)cc(O)c12` [Genistein], for which the parasite growth turned out to be 148 ± 28%.

In turn, `FC(F)(F)c1cc(COC2CCCNC2c2ccccc2)cc(C(F)(F)F)c1` [L-733,060 hydrochloride] yielded a parasite growth of 29.6 ± 16%.

`CCOC(=O)[C@H](CCc1ccccc1)N[C@@H](C)C(=O)N1Cc2cc(OC)c(OC)cc2C[C@H]1C(=O)O` [Moexipril hydrochloride] displayed a parasite growth of 63.9 ± 14%.

As to `CCCCCCCC/C=C\CCCCCCCC(N)=O` [Oleamide], the parasite growth was found to be 74.8 ± 12%.

Compound `COc1ccccc1N1CCN(CCCNc2cc(=O)n(C)c(=O)n2C)CC1` [Urapidil hydrochloride] yielded a parasite growth of 105 ± 3.7%.
